Source: PubChem BioAssay (NCATS)
Records with an inconclusive call do not appear. The source made the active and inactive calls. Calls follow the shape of the dose curve; as a rule, active = well fitted inhibition curve with a large enough effect; inconclusive = small, poorly fitted or top-dose-only effect; inactive = flat fitted curve, though single readings scatter.

How the values were obtained:
Assay in all cases: Cytotoxic Profiling of Annotated Libraries Using Quantitative High-Throughput Screening (AID 1296008); also: nearly all actives have a fitted effect of over 60% in size
Conditions in all cases: Five cell lines viability, CellTiter-Glo ATP luminescence, 48-72 h; max response: hits give low values
CRL-7250 = normal cell line; test system: CRL-7250
Summary of the method: (§1)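 Compounds were pin-transferred onto cells and incubated 48 or 72 hr at 37 degree Celsius, 95% humidity. CellTiter-Glo was added, plates sat 10 min at room temperature, then ATP-coupled luminescence was imaged as the viability read-out.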

HEK293 = test system: HEK293
Summary of the method: as §1

HaCat = test system: HaCat
Summary of the method: as §1

KB-3-1 = test system: KB-3-1
Summary of the method: as §1

NIH3T3 = test system: NIH3T3
Summary of the method: as §1

Measured: max response
% is scaled to controls: 0 for no effect and ±100 for the full control effect.

O=C(/C=C/c1ccc(O)cc1)OC[C@@]1(O)C=C[C@@H]2C(C(=O)O)=CO[C@@H](O[C@@H]3O[C@H](CO)[C@@H](O)[C@H](O)[C@H]3O)[C@@H]21
inactive: CRL-7250 -3.16% | HEK293 -5.68% | HaCat | KB-3-1 | NIH3T3 2.82%

Cc1nc2ccccc2c(-c2ccc3c4c(ccnc24)CCO3)c1[C@H](OC(C)(C)C)C(=O)O
inactive: CRL-7250 -8% | HEK293 4.74% | HaCat | KB-3-1 -6.3% | NIH3T3 -2.71%

COc1cc(/C=C/C(=O)OC[C@H]2O[C@@H](OC3OC=C(C(=O)O)C4C(O)CC(C)(O)C34)[C@H](O)[C@@H](O)[C@@H]2O)cc(OC)c1O (stereo not given in full)
inactive: CRL-7250 -14.2% | HEK293 -83.6% | HaCat | KB-3-1 9.94% | NIH3T3 4.03%

C=C1C(=O)O[C@@H]2/C=C(\C)CC/C=C(\C(=O)O[C@@H]3O[C@H](CO)[C@@H](O)[C@H](O)[C@H]3O)CC[C@@H]12
inactive: CRL-7250 4.73% | HEK293 -0.494% | HaCat | KB-3-1 -8.71% | NIH3T3 -22.6%

C/C=C(\C)C1C(C)=CC2CCC(OS(=O)(=O)O)C(C)C2C1/C=C/C=C/C(=O)O (stereo not given)
inactive: CRL-7250 | HEK293 | HaCat -12.6% | KB-3-1 7.13% | NIH3T3 -0.702%

C=C1Cc2c(Cl)cc3[nH]c4c5c3c2[C@@]2(O)[C@@H]1C[C@@H]2C(C)(C)O[C@H]5C1CC[C@@]2(O)[C@@]35O[C@@H]3[C@H]3OC(C)(C)[C@H]3O[C@H]5CC[C@]2(C)[C@@]41C (stereo not given in full)
inactive: CRL-7250 -4.78% | HEK293 0.456% | HaCat | KB-3-1 6.12% | NIH3T3
